The source made the active and inactive calls.

This passage reports z-score results from PubChem BioAssay.

Experiment [1] can be described thus: A549 cell viability effects, profiling panel, calcein-AM fluorescence, 48 h, basal (AID 1162). Conditions: higher = more signal.
A short description of experiment [2]: adipocyte viability effects, profiling panel, cell-based, 3T3-L1 adipocytes, calcein-AM fluorescence, 48 h, basal (AID 1163). Conditions: 3T3-L1 adipocytes viability, higher = more signal.
A short description of experiment [3]: HepG2 cell viability effects, profiling panel, calcein-AM fluorescence, 48 h, basal (AID 1164). The conditions noted are these: higher = more signal.
A short description of experiment [4]: MM1S cell viability effects, profiling panel, calcein-AM fluorescence, 48 h, basal (AID 1165).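 Note: viability of MM1S multiple myeloma cells under basal unstimulated conditions.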 Conditions: higher = more signal.
The nature of experiment [5]: basal RPMI8226 viability, no added stimulus, profiling panel, cell-based, calcein-AM fluorescence, 48 h, PK04 Diversity Set (AID 1166).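 Note: cells grown under basal conditions without added stimulus.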 Conditions: RPMI8226 myeloma viability, higher = more signal.
Experiment [6] is described as follows: basal HepG2 mitochondrial membrane potential changes, profiling panel, cell-based, JC-1 fluorescence, 24 h, 100 nL compound (AID 1167). The conditions noted are these: higher = more signal.
Experiment [7] is described as follows: basal 3T3-L1 adipocyte mitochondrial potential changes, profiling panel, cell-based, JC-1 fluorescence, 3T3-L1 adipocytes, 24 h, 100 nL compound (AID 1168). The conditions noted are these: JC-1 mitochondrial fluorescence, higher = more signal, called active from +8 up or from −8 down.
The nature of experiment [8]: basal RPMI8226 mitochondrial membrane potential changes, profiling panel, cell-based, JC-1 fluorescence, 24 h, 100 nL compound (AID 1169). The conditions noted are these: RPMI8226 myeloma, JC-1 mitochondrial potential fluorescence, higher = more signal.
Experiment [9] in a line: basal MM1S mitochondrial membrane potential changes, profiling panel, cell-based, JC-1 fluorescence, 24 h, 100 nL compound (AID 1170). Conditions: higher = more signal.
The nature of experiment [10]: A549 lung cancer cell viability effects, profiling panel, resazurin fluorescence, 24 h, PK04 Diversity Set (AID 1171). Conditions: higher = more signal, called active from +8 up or from −8 down. Background: Resazurin is reduced to fluorescent resorufin, in cell work by metabolically active cells.
Note: test concentration not given here.

Regarding `COCCCNC(=O)[C@@]1(Cc2ccccc2N=[N+]=[N-])N=C(c2ccc(OCCCO)cc2)O[C@H]1c1ccccc1`, the z-score in experiment [1] is -1.07; in experiment [2], 0.538; in experiment [3], -0.412; in experiment [4], -1.41; in experiment [5] it was -2.78; in experiment [6], 1.02. Besides, the z-score was 1.27 (inactive) in experiment [7], -1.03 in [8], -0.34 in [9] and 0.308 (inactive) in experiment [10].
For `COCCCNC(=O)[C@@]1(Cc2ccccc2N=[N+]=[N-])COC(c2ccc(OCCCO)cc2)=N1`, the z-score in experiment [1] is 0.552; in experiment [2] it was -0.707; in experiment [3], 0.815; in experiment [4], -0.919; in [5], -0.0778; in experiment [6], 0.796. For the same compound, the z-score is 0.156 (inactive) in experiment [7], -0.408 in experiment [8], -1.21 in experiment [9] and 0.992 (inactive) in experiment [10].
`COCCCNC(=O)[C@]1(CCS(=O)(=O)c2ccccc2)N=C(c2ccc(OCCCO)cc2)O[C@@H]1c1ccccc1N=[N+]=[N-]`: the z-score is 0.76 in experiment [1]; 0.108 in experiment [2]; 0.683 in experiment [3]; -1.41 in experiment [4]; -0.311 in experiment [5]; -0.0945 in [6]. Besides, the z-score in experiment [7] is -0.594 (inactive); in experiment [8], -0.986; in experiment [9], -0.754; in experiment [10], 0.265 (inactive).
Regarding `CN(C)C(=O)[C@@]1(Cc2ccccc2CN=[N+]=[N-])N=C(c2ccc(OCCCO)cc2)O[C@H]1c1ccccc1CN=[N+]=[N-]`, the z-score in experiment [1] is -0.446; in experiment [2], -0.182; in experiment [3], -1.29; in [4], -1.42; in [5] it was -3.77; in [6], 1.11. Besides, the z-score in experiment [7] was -1.34 (inactive); in [8], -1.12; in experiment [9] it was -2.11; in experiment [10], -0.67 (inactive).
In the case of `CCCNC(=O)[C@@]1(c2ccc([N+](=O)[O-])cc2)CC(=O)N(C2CCCCC2)[C@@H]1c1ccc(CO)cc1`, the z-score in experiment [1] is 0.663; in experiment [2] it was 0.29; in [3] it was 0.196; in [4], -0.409; in [5] it was 0.46; in [6] it was 0.536. Further, the z-score in [7] is -1.19 (inactive); in experiment [8], -0.506; in [9], 0.773; in experiment [10] it was 1.13 (inactive).
For `COC(=O)[C@@]1(Cc2ccc(OC)cc2)[C@H]2c3cc(C(=O)N4CCCC4)n(Cc4c(-c5ccccc5)noc4C)c3C[C@H]2CN1C(=O)c1ccccc1`, the z-score in [1] was -0.893; in [2] it was -0.451; in experiment [3], -0.176; in [4], -2.72; in [5] it was -4.68; in experiment [6] it was 0.128. The z-score in experiment [7] was -0.732 (inactive); in experiment [8] it was -0.774; in experiment [9], -1.52; in experiment [10], 0.356 (inactive).
For `CN1C(=O)C2C=CC(C(O)c3ccccn3)N(N(c3ccccc3)c3ccccc3)C2C1=O` (stereo not given), the z-score is -0.711 in [1]; -1.63 in experiment [2]; -0.108 in experiment [3]; 0.0262 in experiment [4]; -0.771 in experiment [5]; -1.53 in experiment [6]. In addition, the z-score in [7] was -0.695 (inactive); in experiment [8], 0.305; in experiment [9] it was -0.468; in experiment [10], -0.859 (inactive).
`CCCNC(=O)[C@@H]1c2ccccc2C(=O)N(C(C)C)[C@H]1c1ccc(CO)cc1`: the z-score in [1] was 0.678; in experiment [2], 0.306; in experiment [3], 0.997; in [4] it was 0.92; in experiment [5] it was -0.34; in experiment [6], 1.81. Besides, the z-score in experiment [7] was 1.82 (inactive); in [8] it was -0.119; in experiment [9] it was -0.695; in experiment [10] it was 0.136 (inactive).
As to `COC(=O)C(CC#Cc1ccc2c(c1)[C@]1(C(=O)N2)[C@H](C(=O)N2CCN(c3ncccn3)CC2)[C@H]2C(=O)O[C@H](c3ccccc3)[C@H](c3ccccc3)N2[C@@H]1c1ccc(OCCO)cc1)C(=O)OC`, the z-score is -0.0572 in [1]; -0.609 in experiment [2]; 1.09 in [3]; 0.607 in experiment [4]; 0.363 in [5]; -0.612 in experiment [6]. Also, the z-score in experiment [7] was 0.895 (inactive); in experiment [8], -0.933; in experiment [9], -1.44; in experiment [10], -0.178 (inactive).
With `O=C1O[C@H](c2ccccc2)[C@H](c2ccccc2)N2[C@H]1[C@@H](C(=O)NC[C@H](O)c1ccccc1)[C@]1(C(=O)Nc3ccc(C#CCCO)cc31)[C@H]2c1ccc(OCCO)cc1`, the z-score was 1.12 in experiment [1]; 1.25 in experiment [2]; 1.49 in experiment [3]; -0.156 in [4]; 0.868 in [5]; -0.274 in experiment [6]. Besides, the z-score was -0.0786 (inactive) in experiment [7], -0.165 in experiment [8], -0.389 in experiment [9] and -0.0659 (inactive) in [10].
Consider `CC=CC(O)C1C=CC2C(=O)N(c3ccccc3)C(=O)C2N1Nc1ccccc1F` (stereo not given), for which the z-score is -1.68 in [1]; -0.161 in experiment [2]; -0.182 in [3]; 0.807 in experiment [4]; -1.85 in experiment [5]; -0.866 in experiment [6]. Moreover, the z-score in [7] was -0.961 (inactive); in experiment [8], 0.367; in [9] it was -0.254; in experiment [10], -0.548 (inactive).
Take `CCCCN1CC=CC23O[C@@H]4/C=C\CCC(C)OC(=O)C4[C@H]2C(=O)N(C(CO)C(C)C)[C@@H]3C1=O` (stereo not given in full): the z-score was 0.0282 in experiment [1]; -0.21 in experiment [2]; 0.519 in experiment [3]; 1.61 in experiment [4]; -0.773 in experiment [5]; -0.403 in experiment [6]. Also, the z-score in experiment [7] is -1.27 (inactive); in experiment [8], 0.0795; in experiment [9], -0.676; in experiment [10], -0.0227 (inactive).
`C=C(C)C1CCC(C(O)C2C=CC3C(=O)N(C)C(=O)C3N2N2CCCCC2)CC1` (stereo not given): the z-score in experiment [1] is -1.25; in experiment [2], -1.16; in experiment [3], -0.774; in experiment [4], -0.683; in [5], -0.665; in [6] it was -1.38. Moreover, the z-score in experiment [7] was -1.53 (inactive); in experiment [8], 0.887; in experiment [9] it was -0.31; in [10], 0.262 (inactive).
Take `COc1cc2c(cc1OC)CN(C(=O)[C@@H]1[C@H]3C(=O)O[C@H](c4ccccc4)[C@H](c4ccccc4)N3[C@H](c3ccc(OCCO)cc3)[C@@]13C(=O)Nc1ccc(C#CC4(O)CCCCCC4)cc13)CC2`: the z-score was 2.93 in experiment [1]; 1.72 in [2]; 0.988 in [3]; -0.0788 in [4]; 0.792 in experiment [5]; -0.555 in experiment [6]. In addition, the z-score in experiment [7] was 0.601 (inactive); in [8], -0.831; in experiment [9], -1.3; in experiment [10] it was 0.36 (inactive).
As for `COc1ccc(CCNC(=O)[C@@]2(Sc3ccc(C)cc3)CC(=O)N(C3Cc4ccccc4C3)[C@@H]2c2ccc(CO)cc2)cc1`, the z-score in experiment [1] was -0.342; in experiment [2], 0.67; in experiment [3], -1.16; in [4], -0.729; in experiment [5], -1.35; in experiment [6] it was -0.114. The z-score in experiment [7] is -0.775 (inactive); in [8] it was -0.608; in experiment [9], -0.885; in experiment [10], 0.358 (inactive).
In the case of `Cn1cccc1C(O)C1C=CC2C(=O)NC(=O)C2N1Nc1ccc(Cl)cc1Cl` (stereo not given), the z-score in experiment [1] was -0.924; in experiment [2] it was -0.457; in experiment [3] it was -1.5; in experiment [4] it was -3.45; in experiment [5], -2.24; in experiment [6], -2.72. For the same compound, the z-score is -1.36 (inactive) in [7], -0.929 in experiment [8], 0.234 in experiment [9] and -0.299 (inactive) in experiment [10].
